According to PubChem BioAssay (EPA / NIEHS):
The source made the active and inactive calls. The calls were made as follows: active = hit-call score of the fitted dose curve at least 0.9, where 1 is the maximum; inactive = score below 0.9.

Legend:
Details in all cases: mRNA level, 48 h; actives raise or lower the signal
[1] = read-out: Glutathione S-Transferase (GSTA2), GSTA2 (gene 2939); test: LTEA_HepaRG_GSTA2: Life Technologies and Expression Analysis (LTEA) Assay for Glutathione S-Transferase (GSTA2) using HepaRG (AID 2283497)
Procedure, shortened: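 Differentiated human HepaRG cells were exposed in duplicate for 48 h in serum-free induction medium, 8 points from 100 uM top in half-log steps, 0.5% DMSO. GSTA2 mRNA was measured by TaqMan qRT-PCR, normalized to ACTB, GAPDH and POLR2A; bidirectional fit versus DMSO.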

[2] = read-out: Glutamate-cysteine ligase catalytic (GCLC), GCLC (gene 2729); test: LTEA_HepaRG_GCLC: Life Technologies and Expression Analysis (LTEA) Assay for Glutamate-cysteine ligase catalytic (GCLC) using HepaRG (AID 2283498)
Procedure, shortened: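 Differentiated HepaRG cells exposed 48 h in serum-free induction medium, eight-point half-log series topping at 100 uM in 0.5% DMSO, duplicates. GCLC mRNA by qRT-PCR normalized to ACTB, GAPDH and POLR2A, fitted bidirectionally versus DMSO.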

[3] = read-out: Glutamate-cysteine ligase regulatory (GCLM), GCLM (gene 2730); test: LTEA_HepaRG_GCLM: Life Technologies and Expression Analysis (LTEA) Assay for Glutamate-cysteine ligase regulatory (GCLM) using HepaRG (AID 2283500)
Procedure, shortened: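 Differentiated human HepaRG cells exposed 48 h in serum-free induction medium to 8-point half-log concentrations (top 100 uM, 0.5% DMSO), in duplicate. GCLM mRNA quantified by qRT-PCR, normalized to ACTB, GAPDH, POLR2A; bidirectional fitting versus DMSO.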

[4] = read-out: Glutathione S-transferase M3 (GSTM3), GSTM3 (gene 2947); test: LTEA_HepaRG_GSTM3: Life Technologies and Expression Analysis (LTEA) Assay for Glutathione S-transferase M3 (GSTM3) using HepaRG (AID 2283501)
Procedure, shortened: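 GSTM3 transcript levels came from Fluidigm TaqMan qRT-PCR normalized to three housekeeping genes, fitted in both directions against DMSO. HepaRG cultures received chemicals for 48 h in serum-free induction medium (0.5% DMSO), 8 half-log concentrations up to 100 uM, duplicate.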

[5] = read-out: Heat shock 70 kDa protein 1 (HSPA1A), gene 3303; test: LTEA_HepaRG_HSPA1A: Life Technologies and Expression Analysis (LTEA) Assay for Heat shock 70 kDa protein 1 (HSPA1A) using HepaRG (AID 2283502)
Procedure, shortened: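 Differentiated human HepaRG cells in serum-free induction medium were exposed in duplicate for 48 h to eight concentrations (top 100 uM, half-log steps, 0.5% DMSO). HSPA1A mRNA was quantified by qRT-PCR, normalized to ACTB, GAPDH and POLR2A, and fitted bidirectionally against DMSO.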

[6] = read-out: Hypoxia-inducible factor 1-alpha (Homo sapiens) (UniProt Q16665); test: LTEA_HepaRG_HIF1A: Life Technologies and Expression Analysis (LTEA) Assay for Hypoxia-inducible factor 1 (HIF1A) Trancription factor using HepaRG (AID 2283503)
Procedure, shortened: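 HepaRG, 48 h exposure, 8-pt half-log series from 100 uM, 0.5% DMSO vehicle, duplicates. Readout: HIF1A transcript by qRT-PCR (Fluidigm array), housekeeping-normalised. Bidirectional curve fit vs DMSO baseline.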

[7] = read-out: 3-Hydroxy-3-Methylglutaryl-CoA Synthase 2 (HMGCS2), HMGCS2 (gene 3158); test: LTEA_HepaRG_HMGCS2: Life Technologies and Expression Analysis (LTEA) Assay for 3-Hydroxy-3-Methylglutaryl-CoA Synthase 2 (HMGCS2) using HepaRG (AID 2283504)
Procedure, shortened: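 Readout is HMGCS2 transcript by qRT-PCR, housekeeping-normalised (ACTB/GAPDH/POLR2A) and fitted bidirectionally against 0.5% DMSO. Differentiated HepaRG cells received chemicals 48 h, duplicate wells, eight half-log concentrations topping at 100 uM.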

[8] = read-out: HGF (gene 3082); test: LTEA_HepaRG_HGF: Life Technologies and Expression Analysis (LTEA) Assay for Hepatocyte Growth Facto (HGF) using HepaRG (AID 2283505)
Procedure, shortened: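 HGF transcript was quantified by TaqMan qRT-PCR against three housekeeping genes after 48 h treatment of HepaRG cells. Exposure ran in duplicate over eight half-log steps topping at 100 uM in 0.5% DMSO vehicle.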

[9] = read-out: Insulin Like Growth Factor 1 (IGF1), IGF1 (gene 3479); test: LTEA_HepaRG_IGF1: Life Technologies and Expression Analysis (LTEA) Assay for Insulin Like Growth Factor 1 (IGF1) using HepaRG (AID 2283506)
Procedure, shortened: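 Differentiated human HepaRG cells were dosed for 48 h in serum-free induction medium with 0.5% DMSO, eight half-log concentrations up to 100 uM, in duplicate. IGF1 mRNA was quantified by qRT-PCR normalized to ACTB, GAPDH, POLR2A; bidirectional fitting versus DMSO.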

[10] = read-out: Intercellular Adhesion Molecule 1 (ICAM1), ICAM1 (gene 3383); test: LTEA_HepaRG_ICAM1: Life Technologies and Expression Analysis (LTEA) Assay for Intercellular Adhesion Molecule 1 (ICAM1) using HepaRG (AID 2283507)
Procedure, shortened: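 ICAM1 transcript levels measured by qRT-PCR, normalized to three housekeeping genes (ACTB, GAPDH, POLR2A), after 48 h chemical exposure of HepaRG cells. Duplicate eight-point half-log series from 100 uM in 0.5% DMSO; gain or loss fitted against vehicle.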

[11] = read-out: Insulin-like growth factor-binding protein 1 (IGFBP1), IGFBP1 (gene 3484); test: LTEA_HepaRG_IGFBP1: Life Technologies and Expression Analysis (LTEA) Assay for Insulin-like growth factor-binding protein 1 (IGFBP1) using HepaRG (AID 2283508)
Procedure, shortened: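 Read-out is qRT-PCR transcript level normalized to three housekeeping genes, fitted in both directions against 0.5% DMSO. Differentiated HepaRG cells received eight half-log concentrations (top 100 uM) in duplicate for 48 h in serum-free induction medium.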

[12] = read-out: Interleukin 6 (IL6), IL6 (gene 3569); test: LTEA_HepaRG_IL6: Life Technologies and Expression Analysis (LTEA) Assay for Interleukin 6 (IL6) using HepaRG (AID 2283509)
Procedure, shortened: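 HepaRG cells exposed in duplicate for 48 h to eight half-log concentrations, top 100 uM, in 0.5% DMSO serum-free induction medium. mRNA measured by qRT-PCR, normalized to ACTB, GAPDH and POLR2A. Bidirectional fit versus DMSO.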

[13] = read-out: Interleukin 6 Receptor (IL6R), IL6R (gene 3570); test: LTEA_HepaRG_IL6R: Life Technologies and Expression Analysis (LTEA) Assay for Interleukin 6 Receptor (IL6R) using HepaRG (AID 2283510)
Procedure, shortened: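 Differentiated human HepaRG cells, plated 48 h then switched to serum-free induction medium, were dosed in duplicate for 48 h at eight half-log concentrations up to 100 uM in 0.5% DMSO. IL6R mRNA quantified by qRT-PCR, normalized to ACTB/GAPDH/POLR2A; bidirectional fit versus DMSO.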

[14] = read-out: Potassium channel subfamily K member 1 (KCNK1), KCNK1 (gene 3775); test: LTEA_HepaRG_KCNK1: Life Technologies and Expression Analysis (LTEA) Assay for Potassium channel subfamily K member 1 (KCNK1) using HepaRG (AID 2283511)
Procedure, shortened: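 Differentiated HepaRG cells, 48 h exposure in serum-free induction medium with 0.5% DMSO; 8 concentrations, half-log from 100 uM, duplicate. KCNK1 mRNA by qRT-PCR, normalized to ACTB, GAPDH, POLR2A; bidirectional fit vs DMSO.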

[15] = read-out: Keratin 19 (KRT19), KRT19 (gene 3880); test: LTEA_HepaRG_KRT19: Life Technologies and Expression Analysis (LTEA) Assay for Keratin 19 (KRT19) using HepaRG (AID 2283512)
Procedure, shortened: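 KRT19 transcript measured by TaqMan qRT-PCR, referenced to three housekeeping genes, after HepaRG cells received test chemicals for 48 h. Eight half-log concentrations, top 100 uM, 0.5% DMSO vehicle; increases and decreases both fitted.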

[16] = read-out: JUN Transcription Factor, JUN (gene 3725); test: LTEA_HepaRG_JUN: Life Technologies and Expression Analysis (LTEA) Assay for JUN Transcription Factor using HepaRG (AID 2283513)
Procedure, shortened: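 Differentiated HepaRG cells were exposed to chemicals for 48 h in serum-free induction medium, 8 concentrations from 100 uM in half-log steps, 0.5% DMSO vehicle, in duplicate. JUN mRNA was quantified by TaqMan qRT-PCR, normalized to ACTB, GAPDH, POLR2A.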

[17] = read-out: Lipase C (LIPC), LIPC (gene 3990); test: LTEA_HepaRG_LIPC: Life Technologies and Expression Analysis (LTEA) Assay for Lipase C (LIPC) using HepaRG (AID 2283514)
Procedure, shortened: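 HepaRG cells, 48 h after plating, treated in duplicate for 48 h in serum-free induction medium over 8 half-log concentrations from 100 uM, 0.5% DMSO. LIPC mRNA by TaqMan qRT-PCR normalized to ACTB/GAPDH/POLR2A; bidirectional fit versus DMSO.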

[18] = read-out: Lipoprotein lipase (LPL), LPL (gene 4023); test: LTEA_HepaRG_LPL: Life Technologies and Expression Analysis (LTEA) Assay for Lipoprotein lipase (LPL) using HepaRG (AID 2283515)
Procedure, shortened: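 Differentiated HepaRG cells, plated 48 h, then exposed 48 h in serum-free induction medium to 8 concentrations (top 100 uM, half-log steps) in 0.5% DMSO, duplicate. LPL mRNA measured by qRT-PCR, normalized to ACTB, GAPDH and POLR2A.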

[19] = read-out: MicroRNA 122 (MIR122), gene 406906; test: LTEA_HepaRG_MIR122: Life Technologies and Expression Analysis (LTEA) Assay for MicroRNA 122 (MIR122) using HepaRG (AID 2283516); also: the transcript read is the microRNA miR-122
Procedure, shortened: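 Differentiated human HepaRG cells were exposed 48 h in serum-free induction medium to eight half-log concentrations (top 100 uM, 0.5% DMSO). Transcript level was measured by TaqMan qRT-PCR, normalized to ACTB, GAPDH and POLR2A, and fitted bidirectionally versus DMSO.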

[20] = read-out: growth arrest and DNA damage 45 (GADD45G), GADD45G (gene 10912); test: LTEA_HepaRG_GADD45G: Life Technologies and Expression Analysis (LTEA) Assay for growth arrest and DNA damage 45 (GADD45G) using HepaRG (AID 2283499)
Procedure, shortened: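 GADD45G transcript level by qRT-PCR (housekeeping-normalized: ACTB, GAPDH, POLR2A) after 48 h chemical treatment of a single HepaRG lot in serum-free induction medium; eight-point half-log series up to 100 uM in 0.5% DMSO, duplicates, up- or down-regulation scored.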

Measured: AC50

Sequence of Hypoxia-inducible factor 1-alpha (Homo sapiens) (Q16665 whole entry, looked up): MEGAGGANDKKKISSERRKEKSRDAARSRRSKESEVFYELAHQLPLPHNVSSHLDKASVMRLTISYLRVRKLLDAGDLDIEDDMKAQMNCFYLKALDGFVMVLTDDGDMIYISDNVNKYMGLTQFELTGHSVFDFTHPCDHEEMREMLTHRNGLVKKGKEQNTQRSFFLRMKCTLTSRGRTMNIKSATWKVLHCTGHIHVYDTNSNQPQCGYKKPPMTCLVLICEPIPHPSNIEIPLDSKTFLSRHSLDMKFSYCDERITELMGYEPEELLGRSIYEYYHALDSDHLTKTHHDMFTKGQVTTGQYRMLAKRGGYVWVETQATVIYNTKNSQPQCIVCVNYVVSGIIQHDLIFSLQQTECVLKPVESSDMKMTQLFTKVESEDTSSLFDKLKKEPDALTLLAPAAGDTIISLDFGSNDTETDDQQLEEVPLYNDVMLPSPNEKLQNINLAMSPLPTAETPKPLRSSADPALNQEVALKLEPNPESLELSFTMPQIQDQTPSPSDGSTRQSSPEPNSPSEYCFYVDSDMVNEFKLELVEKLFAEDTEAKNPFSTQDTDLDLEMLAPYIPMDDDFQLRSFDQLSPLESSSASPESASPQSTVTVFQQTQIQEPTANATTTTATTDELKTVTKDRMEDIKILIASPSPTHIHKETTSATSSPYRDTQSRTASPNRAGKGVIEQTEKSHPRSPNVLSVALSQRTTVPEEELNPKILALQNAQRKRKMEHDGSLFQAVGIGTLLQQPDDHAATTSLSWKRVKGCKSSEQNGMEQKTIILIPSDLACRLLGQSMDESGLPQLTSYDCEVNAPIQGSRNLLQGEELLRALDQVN

Nc1ccc2c(c1)C(=O)c1ccccc1C2=O
active: [1] 10.2 µM | [3] 10.1 µM | [7] 16.5 µM | [11] 13.2 µM | [15] 9.08 µM | [17] 8.27 µM | [18] 2090 nM | [19] 4.24 µM
not listed: [20]
inactive: all other assays above

c1cc(-c2ccncc2)ccn1
not listed: [1]
inactive: all other assays above

Cc1c(C(=O)O)c(O)cc2c1C(=O)c1c(O)c([C@@H]3O[C@H](CO)[C@@H](O)[C@H](O)[C@H]3O)c(O)c(O)c1C2=O
not listed: [1]
inactive: all other assays above

CC(=O)Oc1ccccc1C(=O)O
not listed: [1] | [6] | [20]
inactive: all other assays above

CC(C)c1ccc(C(=O)N=C(N)N)cc1S(C)(=O)=O
inactive: [6] | [7] | [12] | [15]
active: [2] 0.336 µM | [3] 0.441 µM | [4] 0.446 µM | [5] 7.39 µM | [9] 362 nM | [10] 0.388 µM | [11] 0.266 µM | [13] 0.276 µM | [14] 377 nM | [16] 395 nM | [17] 0.607 µM | [18] 310 nM | [19] 0.334 µM

NS(=O)(=O)c1cc2c(cc1Cl)NCNS2(=O)=O
not listed: [1] | [6] | [8] | [20]
inactive: all other assays above

CCCCCCCCCCCCCO
not listed: [1] | [20]
inactive: all other assays above

Cc1cc(NC(=O)C(=O)O)cc(C)c1Oc1ccc(O)c2c1CCC2
active: [6] 21 nM | [7] 0.00423 µM | [9] 22 nM | [15] 0.0224 µM
not listed: [1] | [19] | [20]
inactive: all other assays above

Cc1nc(C)nc(N2C[C@@H](C)N(c3ccnc([C@@H](C)O)n3)[C@@H](C)C2)n1
active: [8] 15.3 µM
not listed: [1] | [17]
inactive: all other assays above

COc1cc(C=O)ccc1O
not listed: [1] | [8] | [19] | [20]
inactive: all other assays above

Cc1cc(=O)[nH]c(=S)[nH]1
not listed: [1] | [8]
inactive: all other assays above

CC=Cc1ccc(O)c(OC)c1
not listed: [1] | [8] | [19]
inactive: all other assays above

Cc1oc(-c2ccccc2)nc1CCOc1cccc2c1ccn2CCC(=O)O
inactive: [5] | [6] | [14] | [16]
active: [2] 50 µM | [20] 90.2 µM | [3] 75.8 µM | [4] 9.92 µM | [7] 83.2 µM | [9] 69900 nM | [10] 85.6 µM | [11] 93.1 µM | [12] 82 µM | [13] 77.6 µM | [15] 88.5 µM | [17] 79.2 µM | [18] 30.9 nM | [19] 90.1 µM
